Laboratory results reported in PubChem BioAssay (NCI).
About 83,000 compounds went through this panel and 20% of them were active in at least one assay; those are over-represented in the sample as a whole.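 How to read the values: 0–100, growth inhibition (40 = 60% inhibited); 0, no net growth; -100 to 0, cell death (-40 = 40% of starting cells died; -100 = all dead).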 Values without a mark were called inactive. Activity calls are given as the source filed them. Rule for the calls: active = growth percent below 10; inactive = the rest.

How the values were obtained:
Test in all cases: NCI-60 one-dose screen, 48 h (100 = growth as untreated, 0 = no growth, -100 = all killed)
Details in all cases: 10 µM
HCT-15 colon = system: HCT-15 colon
HT29 colon = system: HT29 colon
SNB-75 CNS = system: SNB-75 CNS
SNB-19 CNS = system: SNB-19 CNS
U251 CNS = system: U251 CNS
PC-3 prostate = system: PC-3 prostate
SK-MEL-5 melanoma = system: SK-MEL-5 melanoma
UACC-62 melanoma = system: UACC-62 melanoma
LOX IMVI melanoma = system: LOX IMVI melanoma
SK-MEL-28 melanoma = system: SK-MEL-28 melanoma

## CC(C)NC(=O)c1cc(-c2ccc(NC(=O)Nc3ccc(N4CCN(C)CC4)c(C(F)(F)F)c3)cc2)nc2cccnc12
HCT-15 colon
  growth: -89.6% (active)
HT29 colon
  growth: -86.6% (active)
SNB-75 CNS
  growth: -96.2% (active)
SNB-19 CNS
  growth: -93.2% (active)
U251 CNS
  growth: -86.2% (active)
PC-3 prostate
  growth: -72.9% (active)
SK-MEL-5 melanoma
  growth: -100% (active)
UACC-62 melanoma
  growth: -97.1% (active)
LOX IMVI melanoma
  growth: -99.2% (active)
SK-MEL-28 melanoma
  growth: -99.3% (active)

## O=C(Cc1ccc2c(c1)CN(C1CCC(=O)NC1=O)C2=O)NCc1cccc2ccccc12 (stereo not given)
HCT-15 colon
  growth: -30.1% (active)
HT29 colon
  growth: 3.65% (active)
SNB-75 CNS
  growth: -33.1% (active)
SNB-19 CNS
  growth: -11.9% (active)
U251 CNS
  growth: 17.2%
PC-3 prostate
  growth: 6.97% (active)
SK-MEL-5 melanoma
  growth: -93.8% (active)
UACC-62 melanoma
  growth: 4.05% (active)
SK-MEL-28 melanoma
  growth: -10.6% (active)

## O=C1NC(=NC23CC4CC(CC(C4)C2)C3)N/C1=C\c1ccc2ncccc2n1
HCT-15 colon
  growth: -16.2% (active)
HT29 colon
  growth: -17.4% (active)
SNB-75 CNS
  growth: -70.7% (active)
SNB-19 CNS
  growth: -7.61% (active)
U251 CNS
  growth: 5.17% (active)
PC-3 prostate
  growth: -0.602% (active)
SK-MEL-5 melanoma
  growth: -68.3% (active)
UACC-62 melanoma
  growth: -64.4% (active)
SK-MEL-28 melanoma
  growth: -30.2% (active)

## COc1ccc2nc(Cl)c(-c3cc(-c4ccccc4)nc(=O)[nH]3)cc2c1
HCT-15 colon
  growth: 0.676% (active)
HT29 colon
  growth: 32.2%
SNB-75 CNS
  growth: 70.1%
SNB-19 CNS
  growth: 31.5%
U251 CNS
  growth: 12.6%
PC-3 prostate
  growth: 48.8%
SK-MEL-5 melanoma
  growth: 74.2%
UACC-62 melanoma
  growth: 66.8%
SK-MEL-28 melanoma
  growth: 97.7%

## COc1ccc(C(=O)Nc2ccc(-c3ccc4c(c3)NC(=O)/C4=C\c3ccc[nH]3)cc2)cc1
HCT-15 colon
  growth: 15.2%
HT29 colon
  growth: 15.6%
SNB-75 CNS
  growth: -11% (active)
SNB-19 CNS
  growth: 60.8%
U251 CNS
  growth: 32.8%
PC-3 prostate
  growth: 27.5%
SK-MEL-5 melanoma
  growth: 49.1%
UACC-62 melanoma
  growth: 78.1%
SK-MEL-28 melanoma
  growth: 88.8%

## N#Cc1ccc(-c2nn(-c3ccc(C(=O)O)cc3)cc2CNc2ccc(Cl)cc2)cc1
HCT-15 colon
  growth: 47.3%
HT29 colon
  growth: 100%
SNB-75 CNS
  growth: 107%
SNB-19 CNS
  growth: 75.9%
U251 CNS
  growth: 76.8%
PC-3 prostate
  growth: 65.2%
SK-MEL-5 melanoma
  growth: 76%
UACC-62 melanoma
  growth: 61.2%
LOX IMVI melanoma
  growth: 60.8%
SK-MEL-28 melanoma
  growth: 77.6%

## CC(C)c1ccc(C(=O)Nc2sc3c(c2C(N)=O)CCC(=O)C3=O)cc1
HCT-15 colon
  growth: 71.5%
HT29 colon
  growth: 110%
SNB-75 CNS
  growth: 98.2%
SNB-19 CNS
  growth: 97.4%
U251 CNS
  growth: 92.6%
PC-3 prostate
  growth: 82.8%
SK-MEL-5 melanoma
  growth: 99.1%
UACC-62 melanoma
  growth: 94.3%
LOX IMVI melanoma
  growth: 82.7%
SK-MEL-28 melanoma
  growth: 110%

## COc1ccc2[nH]c(=O)c(CSc3cccc(N)c3)cc2c1
HCT-15 colon
  growth: 48.2%
HT29 colon
  growth: 75.4%
SNB-75 CNS
  growth: 82.7%
SNB-19 CNS
  growth: 70.4%
U251 CNS
  growth: 70.1%
PC-3 prostate
  growth: 69.2%
SK-MEL-5 melanoma
  growth: 6.41% (active)
UACC-62 melanoma
  growth: 16.5%
LOX IMVI melanoma
  growth: 16.1%
SK-MEL-28 melanoma
  growth: 69.6%

## O=C1NC(=NC2CCCCCC2)N/C1=C\c1ccc2ncoc2c1
HCT-15 colon
  growth: 13%
HT29 colon
  growth: 56.1%
SNB-75 CNS
  growth: 14.7%
SNB-19 CNS
  growth: 29.7%
U251 CNS
  growth: 32.7%
PC-3 prostate
  growth: 53.8%
SK-MEL-5 melanoma
  growth: 21.1%
UACC-62 melanoma
  growth: 19.3%
LOX IMVI melanoma
  growth: 22.2%
SK-MEL-28 melanoma
  growth: 27.5%

## CCCCCc1ccc(S(=O)(=O)N(C(C)=O)c2cc(-c3csc(N(C)C(C)=O)n3)ccc2N2CCN(C)CC2)cc1
HCT-15 colon
  growth: -89.7% (active)
HT29 colon
  growth: -52.5% (active)
SNB-75 CNS
  growth: 73%
SNB-19 CNS
  growth: 32.2%
U251 CNS
  growth: -36.2% (active)
PC-3 prostate
  growth: 26.5%
SK-MEL-5 melanoma
  growth: -16% (active)
UACC-62 melanoma
  growth: -88.2% (active)
LOX IMVI melanoma
  growth: -99.8% (active)
SK-MEL-28 melanoma
  growth: -94.3% (active)

## CC(=O)OC[C@@]1(C)C2CC[C@]3(C)C(CC=C4C5CC(C)(C)CC[C@]5(C(=O)Nc5ccccc5)CC[C@]43C)[C@@]2(C)C[C@@H](OC(C)=O)[C@@H]1OC(C)=O (stereo not given in full)
HCT-15 colon
  growth: 25.1%
HT29 colon
  growth: 28.5%
SNB-75 CNS
  growth: 58.4%
SNB-19 CNS
  growth: 39.9%
U251 CNS
  growth: 39.9%
PC-3 prostate
  growth: 27.7%
SK-MEL-5 melanoma
  growth: 2.74% (active)
UACC-62 melanoma
  growth: 31%
LOX IMVI melanoma
  growth: 3.23% (active)
SK-MEL-28 melanoma
  growth: 59.2%

## O=c1c2ccccc2nc(COc2ccccc2)n1/N=C/c1ccc(N2CCOCC2)cc1
HCT-15 colon
  growth: 80.8%
HT29 colon
  growth: 93.8%
SNB-75 CNS
  growth: 43.9%
SNB-19 CNS
  growth: 3.55% (active)
U251 CNS
  growth: 51.5%
PC-3 prostate
  growth: 75.6%
SK-MEL-5 melanoma
  growth: 82%
UACC-62 melanoma
  growth: 69.4%
LOX IMVI melanoma
  growth: 69.6%
SK-MEL-28 melanoma
  growth: 83.3%

## CCCn1c(=O)c2[nH]c(-c3ccc(OCc4nc5ccc(C(F)(F)F)cc5[nH]4)cc3)nc2n(CCC)c1=O
HCT-15 colon
  growth: 23.1%
HT29 colon
  growth: 62%
SNB-75 CNS
  growth: 84.6%
SNB-19 CNS
  growth: 71.5%
U251 CNS
  growth: 37.6%
PC-3 prostate
  growth: 33.2%
SK-MEL-5 melanoma
  growth: 37.1%
UACC-62 melanoma
  growth: 6.48% (active)
LOX IMVI melanoma
  growth: 35.5%
SK-MEL-28 melanoma
  growth: 58.4%

## COc1ccc(C(=O)Nc2sc3c(c2C#N)CCC(=O)C3)cc1C(F)(F)F
HCT-15 colon
  growth: -69.8% (active)
HT29 colon
  growth: -31.4% (active)
SNB-75 CNS
  growth: -15.2% (active)
SNB-19 CNS
  growth: -5.9% (active)
U251 CNS
  growth: 3.33% (active)
PC-3 prostate
  growth: 8.45% (active)
SK-MEL-5 melanoma
  growth: -92.2% (active)
UACC-62 melanoma
  growth: -25.5% (active)
SK-MEL-28 melanoma
  growth: -12.6% (active)
